# Measured values reported in PubChem BioAssay (EPA / NIEHS).
# Records with an inconclusive call do not appear. Active and inactive are the calls of the source. The calls were made as follows: active = hit-call score of the fitted dose curve at least 0.9, where 1 is the maximum; inconclusive = response in the unintended direction; inactive = score below 0.9.
# Experiments:
# [1] = molecular target: Androgen Receptor/SRC-1 Co-activator, AR (gene 367) (UniProt P10275); assay: OT_AR_ARSRC1_0480: Odyssey Thera (OT) 8-hour HEK293T Protein-Complementation Assay for Androgen Receptor/SRC-1 Co-activator (AID 2283354);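 also: hits raise the complementation signal above DMSO so AC50 marks enhancers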
# Chain of Androgen Receptor/SRC-1 Co-activator, AR (gene 367) (P10275 whole entry, looked up, the tested form may be a part): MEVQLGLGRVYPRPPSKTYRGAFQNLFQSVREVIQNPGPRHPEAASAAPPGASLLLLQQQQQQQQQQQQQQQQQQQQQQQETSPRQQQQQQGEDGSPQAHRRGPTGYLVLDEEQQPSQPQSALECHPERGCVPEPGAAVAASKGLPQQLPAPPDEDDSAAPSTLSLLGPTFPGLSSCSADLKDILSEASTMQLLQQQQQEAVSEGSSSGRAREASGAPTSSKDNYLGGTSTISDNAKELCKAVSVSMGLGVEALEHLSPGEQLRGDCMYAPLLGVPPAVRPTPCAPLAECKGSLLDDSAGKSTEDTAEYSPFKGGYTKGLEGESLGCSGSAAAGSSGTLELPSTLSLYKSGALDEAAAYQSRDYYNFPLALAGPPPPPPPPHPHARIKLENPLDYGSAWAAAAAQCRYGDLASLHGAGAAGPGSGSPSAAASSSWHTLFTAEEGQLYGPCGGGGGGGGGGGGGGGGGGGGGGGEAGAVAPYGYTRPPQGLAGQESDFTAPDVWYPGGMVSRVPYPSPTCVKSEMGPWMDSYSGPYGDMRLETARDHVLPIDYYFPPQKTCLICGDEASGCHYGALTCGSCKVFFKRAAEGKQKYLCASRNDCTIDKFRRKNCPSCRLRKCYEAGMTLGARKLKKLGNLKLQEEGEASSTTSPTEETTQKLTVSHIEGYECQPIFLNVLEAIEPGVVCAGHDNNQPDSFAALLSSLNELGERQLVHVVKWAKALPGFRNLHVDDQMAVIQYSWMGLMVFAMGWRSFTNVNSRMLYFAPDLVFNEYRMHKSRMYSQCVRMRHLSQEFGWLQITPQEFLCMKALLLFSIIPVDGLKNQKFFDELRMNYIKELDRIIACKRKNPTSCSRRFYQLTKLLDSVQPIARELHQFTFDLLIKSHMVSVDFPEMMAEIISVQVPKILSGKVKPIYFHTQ
# How it was run: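 HEK293T cells stably expressing AR and SRC-1 fused to Venus YFP fragments, imaged 8 h after dosing. Complementation fluorescence scored as nuclear/cytoplasmic ratio at 488 nm in at least 400 cells per image; gain fitted versus DMSO.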
# [2] = molecular target: human Peroxisome Proliferator-activated Receptor alpha (PPARa), PPARA (gene 5465) (UniProt Q07869); assay: NVS_NR_hPPARa: NovaScreen (NVS) Nuclear Receptor Binding Assay for human Peroxisome Proliferator-activated Receptor alpha (PPARa) (AID 2283359);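 also: activity means loss of TR-FRET signal versus DMSO baseline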
# How it was run: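 Cell-free TR-FRET binding assay with extracted PPARα protein, read 1 h after dosing. Primary screen in duplicate at 25 uM, with actives retested in concentration series. Loss of signal versus DMSO.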
# [3] = molecular target: PGR (gene 5241) (UniProt P06401); assay: NVS_NR_hPR: NovaScreen (NVS) Nuclear Receptor Binding Assay for human Progestron Receptor (PR) (AID 2283360);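 also: active means loss of bound radioligand signal versus DMSO baseline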
# Chain of PGR (gene 5241) (P06401 whole entry, looked up): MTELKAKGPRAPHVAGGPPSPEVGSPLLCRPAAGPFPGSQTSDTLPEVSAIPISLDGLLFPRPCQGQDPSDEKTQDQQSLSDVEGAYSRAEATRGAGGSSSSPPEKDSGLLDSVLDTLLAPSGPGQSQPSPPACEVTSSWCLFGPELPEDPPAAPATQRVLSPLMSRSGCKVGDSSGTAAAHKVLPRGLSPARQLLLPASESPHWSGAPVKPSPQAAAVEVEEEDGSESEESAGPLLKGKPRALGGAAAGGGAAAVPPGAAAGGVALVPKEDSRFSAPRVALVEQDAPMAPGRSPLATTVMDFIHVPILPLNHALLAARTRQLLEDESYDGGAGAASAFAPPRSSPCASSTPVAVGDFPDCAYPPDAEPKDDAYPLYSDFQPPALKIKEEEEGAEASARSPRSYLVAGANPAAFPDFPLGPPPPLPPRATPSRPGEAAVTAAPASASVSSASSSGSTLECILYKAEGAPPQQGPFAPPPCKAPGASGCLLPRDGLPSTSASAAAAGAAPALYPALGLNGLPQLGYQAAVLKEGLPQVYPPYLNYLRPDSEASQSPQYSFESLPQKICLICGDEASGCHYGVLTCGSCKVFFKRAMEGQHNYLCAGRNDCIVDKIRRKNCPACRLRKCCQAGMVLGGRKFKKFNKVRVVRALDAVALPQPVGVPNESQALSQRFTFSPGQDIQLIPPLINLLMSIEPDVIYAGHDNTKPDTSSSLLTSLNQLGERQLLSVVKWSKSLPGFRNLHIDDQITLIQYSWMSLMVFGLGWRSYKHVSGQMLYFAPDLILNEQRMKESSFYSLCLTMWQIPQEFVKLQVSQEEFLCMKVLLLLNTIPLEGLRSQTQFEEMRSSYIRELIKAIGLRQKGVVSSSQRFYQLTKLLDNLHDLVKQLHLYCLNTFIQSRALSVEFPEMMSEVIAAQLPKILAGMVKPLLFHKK
# How it was run: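 Radioligand competition binding on receptor extracted from T47D cells, read by scintillation counting 18 h after dosing. Loss of signal versus DMSO; primary screen in duplicate at 25 uM, actives followed in concentration series.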
# [4] = molecular target: human Thyroid Receptor Alpha (TRa), THRA (gene 7067) (UniProt P10827); assay: NVS_NR_hTRa_Antagonist: NovaScreen (NVS) Nuclear Receptor Binding Assay for human Thyroid Receptor Alpha Antagonism (TRa) (AID 2283362);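 also: activity is loss of signal relative to DMSO baseline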
# Chain of human Thyroid Receptor Alpha (TRa), THRA (gene 7067) (P10827 whole entry, looked up): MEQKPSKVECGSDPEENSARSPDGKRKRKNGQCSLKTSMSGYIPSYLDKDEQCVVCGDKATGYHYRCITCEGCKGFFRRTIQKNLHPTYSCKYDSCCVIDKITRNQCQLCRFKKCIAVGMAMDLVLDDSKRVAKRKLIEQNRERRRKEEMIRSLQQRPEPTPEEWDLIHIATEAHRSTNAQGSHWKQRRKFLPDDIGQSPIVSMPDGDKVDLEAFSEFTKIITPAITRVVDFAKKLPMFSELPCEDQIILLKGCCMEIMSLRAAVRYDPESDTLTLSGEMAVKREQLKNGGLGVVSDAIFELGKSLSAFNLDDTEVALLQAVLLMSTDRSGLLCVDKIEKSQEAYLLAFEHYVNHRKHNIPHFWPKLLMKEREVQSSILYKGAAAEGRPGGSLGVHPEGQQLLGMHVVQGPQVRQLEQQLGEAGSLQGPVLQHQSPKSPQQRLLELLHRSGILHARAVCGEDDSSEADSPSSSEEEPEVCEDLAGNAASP
# How it was run: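 Actives from a duplicate 25 uM single-point screen were retested in concentration series. The cell-free antagonist-format binding assay was read by AlphaLISA chemiluminescence at 1 h, scored as signal loss relative to DMSO.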
# [5] = molecular target: guinea pig Sigma Receptor, Non-selective Binding, SIGMAR1 (gene 100135589) (UniProt Q60492); assay: NVS_OR_gSIGMA_NonSelective: NovaScreen (NVS) Nuclear Receptor Binding Assay for guinea pig Sigma Receptor, Non-selective Binding (AID 2283367)
# Chain of guinea pig Sigma Receptor, Non-selective Binding, SIGMAR1 (gene 100135589) (Q60492 whole entry, looked up): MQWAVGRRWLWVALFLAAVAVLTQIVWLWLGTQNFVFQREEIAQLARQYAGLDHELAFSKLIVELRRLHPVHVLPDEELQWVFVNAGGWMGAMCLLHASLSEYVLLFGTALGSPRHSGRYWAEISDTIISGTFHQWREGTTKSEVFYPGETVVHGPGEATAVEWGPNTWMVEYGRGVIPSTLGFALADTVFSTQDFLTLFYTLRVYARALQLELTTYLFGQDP
# How it was run: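 Radioligand displacement on guinea pig brain membranes, read by filter-based scintillation counting 1 h after dosing. Loss of signal versus DMSO; initial duplicate single-point screen at 25 uM, actives followed in concentration series.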
# [6] = molecular target: Peroxisome proliferator-activated receptor gamma (Homo sapiens) (UniProt P37231); assay: NVS_NR_hPPARg: NovaScreen (NVS) Nuclear Receptor Binding Assay for human Peroxisome Proliferator-activated Receptor gamma (PPARg) (AID 2283370)
# How it was run: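 Fluorescence polarization readout of ligand binding to extracted human PPARg, measured at 2 h. Duplicate single-point screen at 25 uM, then concentration-series retesting; activity defined as signal loss versus DMSO.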
# [7] = molecular target: human Norepinephrine Transporter (NET), SLC6A2 (gene 6530) (UniProt P23975); assay: NVS_TR_hNET: NovaScreen (NVS) Transporter Assay for human Norepinephrine Transporter (NET) (AID 2283377);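 as to AC50: displacement of radioligand from human NET seen as loss of scintillation signal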
# How it was run: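 Cell-free radioligand binding using CHO-derived membrane protein expressing human NET, read by filter scintillation counting 1 h after dosing; loss of signal vs DMSO. Initial duplicate screen at 25 uM, actives retested in concentration series.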
# [8] = molecular target: Estrogen receptor (Homo sapiens) + Estrogen receptor beta (Homo sapiens) (UniProt P03372+Q92731); assay: OT_ER_ERaERb_1440: Odyssey Thera (OT) 24-hour HEK293T Protein-Complementation Assay for Estrogen Receptor-alpha/-beta Homodimer (AID 2283356);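 also: heteromer of ER alpha and ER beta binding domains; hits raise reporter fluorescence and both agonists and antagonists give an increase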
# How it was run: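 Fragment complementation between ER alpha (310-547) and ER beta (263-489) ligand-binding domains in HEK293T cells; signal read 24 h post-dosing by laser scanning cytometer. Gain of fluorescence relative to DMSO fitted.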
# [9] = molecular target: Estrogen receptor beta (Homo sapiens) (UniProt Q92731); assay: OT_ER_ERbERb_0480: Odyssey Thera (OT) 8-hour HEK293T Protein-Complementation Assay for Estrogen Receptor-beta/-beta Homodimer (AID 2283357);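 also: active means signal gain over DMSO baseline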
# Chain of Estrogen receptor beta (Homo sapiens) (Q92731 whole entry, looked up, the tested form may be a part): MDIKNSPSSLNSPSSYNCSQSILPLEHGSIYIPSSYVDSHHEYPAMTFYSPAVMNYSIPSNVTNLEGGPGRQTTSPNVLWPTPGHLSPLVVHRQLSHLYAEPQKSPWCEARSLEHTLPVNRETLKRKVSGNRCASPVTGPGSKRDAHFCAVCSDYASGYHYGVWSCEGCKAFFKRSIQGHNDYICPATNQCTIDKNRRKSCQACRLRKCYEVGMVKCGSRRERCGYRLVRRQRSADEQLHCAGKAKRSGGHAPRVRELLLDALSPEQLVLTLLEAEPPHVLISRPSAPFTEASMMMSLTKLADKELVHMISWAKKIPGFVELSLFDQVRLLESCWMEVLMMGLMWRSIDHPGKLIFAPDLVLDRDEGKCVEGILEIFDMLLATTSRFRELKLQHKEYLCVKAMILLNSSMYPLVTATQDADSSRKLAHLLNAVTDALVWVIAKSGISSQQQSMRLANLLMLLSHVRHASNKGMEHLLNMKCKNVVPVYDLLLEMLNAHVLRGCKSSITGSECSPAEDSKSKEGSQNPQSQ
# How it was run: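 Fluorescence intensity, nuclear for agonists and nuclear plus cytoplasmic for antagonists, was quantified by laser scanning cytometry versus vehicle after 8 h treatment. The cells were HEK293T stably carrying ER beta LBD fragment-complementation partners.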
# [10] = molecular target: Nuclear receptor subfamily 1 group I member 2 (Homo sapiens) (UniProt O75469); assay: NVS_NR_hPXR: NovaScreen (NVS) Nuclear Receptor Binding Assay for human Pregnane X Receptor (PXR) (AID 2283365);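 also: a drop in FRET signal versus DMSO baseline means the compound binds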
# Chain of Nuclear receptor subfamily 1 group I member 2 (Homo sapiens) (O75469 whole entry, looked up): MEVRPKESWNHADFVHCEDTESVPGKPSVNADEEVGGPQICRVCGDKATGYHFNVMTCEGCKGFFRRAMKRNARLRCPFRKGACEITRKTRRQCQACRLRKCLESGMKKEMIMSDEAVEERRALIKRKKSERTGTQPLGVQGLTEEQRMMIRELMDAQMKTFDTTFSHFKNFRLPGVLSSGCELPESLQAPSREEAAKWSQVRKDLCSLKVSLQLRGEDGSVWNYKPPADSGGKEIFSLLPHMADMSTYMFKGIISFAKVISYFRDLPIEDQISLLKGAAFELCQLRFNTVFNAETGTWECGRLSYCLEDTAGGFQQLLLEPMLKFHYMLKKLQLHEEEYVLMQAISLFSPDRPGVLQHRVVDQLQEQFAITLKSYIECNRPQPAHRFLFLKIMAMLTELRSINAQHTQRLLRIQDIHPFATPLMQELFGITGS
# How it was run: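 Human PXR binding measured by TR-FRET in a cell-free format, 2 h exposure. Single-concentration duplicates at 25 uM preceded concentration-response retests of actives; endpoint fitted positively relative to DMSO, loss of signal indicating binding.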
# [11] = molecular target: human Dopamine Transporter (DAT), SLC6A3 (gene 6531) (UniProt Q01959); assay: NVS_TR_hDAT: NovaScreen (NVS) Transporter Assay for human Dopamine Transporter (DAT) (AID 2283374);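 also: activity means loss of bound radioligand signal relative to DMSO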
# Chain of human Dopamine Transporter (DAT), SLC6A3 (gene 6531) (Q01959 whole entry, looked up): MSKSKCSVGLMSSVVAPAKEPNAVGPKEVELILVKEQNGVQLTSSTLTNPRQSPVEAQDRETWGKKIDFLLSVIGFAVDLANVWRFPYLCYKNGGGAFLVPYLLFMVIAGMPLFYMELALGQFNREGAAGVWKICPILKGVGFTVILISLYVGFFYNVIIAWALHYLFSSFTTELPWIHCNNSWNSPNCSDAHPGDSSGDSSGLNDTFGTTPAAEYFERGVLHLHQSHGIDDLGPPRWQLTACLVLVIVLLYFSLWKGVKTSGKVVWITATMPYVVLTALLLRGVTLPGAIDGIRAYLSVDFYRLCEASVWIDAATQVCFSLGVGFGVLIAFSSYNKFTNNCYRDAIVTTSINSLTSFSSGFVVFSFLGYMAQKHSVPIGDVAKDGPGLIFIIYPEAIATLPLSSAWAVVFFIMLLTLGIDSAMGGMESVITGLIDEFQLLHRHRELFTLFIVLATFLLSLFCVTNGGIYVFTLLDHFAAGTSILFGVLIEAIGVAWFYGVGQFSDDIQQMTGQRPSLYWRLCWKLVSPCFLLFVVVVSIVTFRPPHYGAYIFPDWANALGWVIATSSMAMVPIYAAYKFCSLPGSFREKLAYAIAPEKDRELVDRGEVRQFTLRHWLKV
# How it was run: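 Cell-free radioligand displacement binding at human DAT, 1 h after dosing, with filtration and scintillation counting. Primary screen in duplicate at 25 uM, actives then in concentration series. Loss of bound signal versus DMSO scored.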
# [12] = molecular target: rat Serotonin Transporter (SERT), Slc6a4 (gene 25553) (UniProt P31652); assay: NVS_TR_rSERT: NovaScreen (NVS) Transporter Assay for rat Serotonin Transporter (SERT) (AID 2283375)
# How it was run: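 Radioligand binding with competitive displacement on rat forebrain membrane preparations, counted by filtration and scintillation after 1 h. Primary single-point duplicates at 25 uM; active chemicals followed up in concentration-response. DMSO served as baseline.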
# [13] = molecular target: Glucocorticoid receptor (Homo sapiens) (UniProt P04150); assay: NVS_NR_hGR: NovaScreen (NVS) Nuclear Receptor Binding Assay for human Glucocorticoid Receptor (GR) (AID 2283363);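 as to AC50: activity is loss of specific radioligand binding signal relative to DMSO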
# Chain of Glucocorticoid receptor (Homo sapiens) (P04150 whole entry, looked up): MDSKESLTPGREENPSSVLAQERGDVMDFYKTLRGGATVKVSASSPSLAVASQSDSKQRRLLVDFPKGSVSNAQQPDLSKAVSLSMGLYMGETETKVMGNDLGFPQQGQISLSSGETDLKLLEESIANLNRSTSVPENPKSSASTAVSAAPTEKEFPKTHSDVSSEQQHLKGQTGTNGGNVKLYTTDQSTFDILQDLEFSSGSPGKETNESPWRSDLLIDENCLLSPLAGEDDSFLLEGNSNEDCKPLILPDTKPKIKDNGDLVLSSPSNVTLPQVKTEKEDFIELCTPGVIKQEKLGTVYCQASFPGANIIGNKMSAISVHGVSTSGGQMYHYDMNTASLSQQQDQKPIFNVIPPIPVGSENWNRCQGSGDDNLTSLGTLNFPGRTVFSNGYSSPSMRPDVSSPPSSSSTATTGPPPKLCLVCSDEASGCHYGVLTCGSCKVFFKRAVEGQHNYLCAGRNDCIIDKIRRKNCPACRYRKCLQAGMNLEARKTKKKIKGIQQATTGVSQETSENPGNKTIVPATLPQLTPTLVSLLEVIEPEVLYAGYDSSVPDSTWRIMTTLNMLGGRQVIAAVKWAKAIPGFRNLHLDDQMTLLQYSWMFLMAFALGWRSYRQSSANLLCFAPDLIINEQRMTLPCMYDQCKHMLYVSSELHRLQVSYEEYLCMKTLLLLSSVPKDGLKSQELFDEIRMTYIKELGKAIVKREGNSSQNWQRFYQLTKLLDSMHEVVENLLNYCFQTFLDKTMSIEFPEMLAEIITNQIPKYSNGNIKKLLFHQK
# How it was run: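 Cell-free radioligand displacement assay on extracted human GR, read 16 h after dosing by filter-based scintillation counting. Screened in duplicate at 25 uM, then concentration series for actives; loss of signal versus DMSO baseline.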
# [14] = tested on: guinea pig Dopamine Transporter (DAT), gene 100714898; assay: NVS_TR_gDAT: NovaScreen (NVS) Transporter Assay for guinea pig Dopamine Transporter (DAT) (AID 2283369);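 also: active compounds lower bound radioligand signal relative to DMSO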
# How it was run: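 Radioligand displacement on membranes from guinea pig striatum, 2 h exposure, bound label counted by filtration and scintillation. Tested at 25 uM in duplicate, then actives in concentration series to 50 uM; DMSO as negative control.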
# [15] = molecular target: human Serotonin Transporter (SERT), SLC6A4 (gene 6532) (UniProt P31645); assay: NVS_TR_hSERT: NovaScreen (NVS) Transporter Assay for human Serotonin Transporter (SERT) (AID 2283372)
# How it was run: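 Radioligand binding to native SERT in human platelet membranes, read by filter-based scintillation counting 1 h after dosing. Primary screen in duplicate at 25 uM; actives followed up in concentration series; loss of signal versus DMSO baseline.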
# [16] = molecular target: human Adenosine Transporter (Adot), SLC29A1 (gene 2030) (UniProt Q99808); assay: NVS_TR_hAdoT: NovaScreen (NVS) Transporter Assay for human Adenosine Transporter (Adot) (AID 2283368)
# How it was run: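 U937-derived membranes, cell-free radioligand binding, filter scintillation 1 h after dosing. 25 uM duplicate screen; hits (e.g. 30% inhibition) run in concentration-response up to 50 uM; loss of signal versus DMSO.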
# [17] = molecular target: Retinoic acid receptor alpha (Homo sapiens) (UniProt P10276); assay: NVS_NR_hRAR_Antagonist: NovaScreen (NVS) Nuclear Receptor Binding Assay for human Retinoic Acid Alpha Receptor Antagonism (RAR) (AID 2283358)
# How it was run: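 Cell-free TR-FRET binding assay with extracted human RARalpha in antagonist mode, read 2 h after dosing. Loss of signal was fitted relative to DMSO; the primary screen used 25 uM in duplicate, with concentration series on follow-up.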
smiles,measurement,setting,value
CCOc1ccc2c(c1)C(C)=CC(C)(C)N2,outcome,[1],inactive
same,outcome,[2],inactive
same,AC50,[3],9.2 µM (active)
same,outcome,[4],inactive
same,AC50,[5],16.4 µM (active)
same,outcome,[6],inactive
same,outcome,[7],inactive
CNC(=O)[C@H]1O[C@@H](n2cnc3c(NCc4cc(Cl)ccc4OCc4cc(C)no4)ncnc32)[C@H](O)[C@@H]1N,outcome,[1],inactive
same,outcome,[8],inactive
same,outcome,[9],inactive
same,outcome,[10],inactive
same,AC50,[5],9.75 µM (active)
COCCOC[C@H](CC1(C(=O)NC2CCC(C(=O)O)CC2)CCCC1)C(=O)Oc1ccc2c(c1)CCC2 (stereo partly specified),outcome,[1],inactive
same,outcome,[8],inactive
same,outcome,[9],inactive
same,outcome,[3],inactive
Oc1ccc2ccccc2c1N=Nc1ccccc1,outcome,[8],inactive
same,outcome,[2],inactive
same,outcome,[4],inactive
same,outcome,[5],inactive
same,outcome,[6],inactive
CC1(C)CC(N=C=O)CC(C)(CN=C=O)C1 (stereo unspecified),AC50,[3],11.7 µM (active)
same,outcome,[4],inactive
same,outcome,[11],inactive
same,AC50,[7],9.14 µM (active)
CCCCCC(=O)O,outcome,[8],inactive
same,outcome,[9],inactive
same,outcome,[12],inactive
CN1CCN(Cc2cc(-c3ccc4[nH]c(=O)oc4c3)co2)[C@@H](c2ccc(F)cc2)C1,AC50,[13],13.2 µM (active)
same,AC50,[5],5.66 µM (active)
same,AC50,[14],5.69 µM (active)
same,AC50,[15],3.37 µM (active)
same,AC50,[11],1.99 µM (active)
same,AC50,[12],2.52 µM (active)
same,AC50,[7],12.7 µM (active)
CCCCC(CC)COC(=O)CC(C(=O)OCC(CC)CCCC)S(=O)(=O)O (stereo unspecified),outcome,[8],inactive
same,AC50,[3],18.7 µM (active)
same,AC50,[13],5.89 µM (active)
same,AC50,[10],1.03 µM (active)
same,AC50,[16],19.1 µM (active)
same,AC50,[14],20.6 µM (active)
same,AC50,[6],0.221 µM (active)
same,AC50,[11],8.14 µM (active)
same,AC50,[7],10.2 µM (active)
CCCCCCCCCCC,outcome,[8],inactive
same,outcome,[6],inactive
FC(F)(F)C(F)(F)C(F)(F)C(F)(F)C(F)(F)C(F)(F)CCI,outcome,[17],inactive
same,outcome,[10],inactive
same,AC50,[5],3.3 µM (active)
CCCCCCCCCCCCCO,outcome,[8],inactive
same,outcome,[9],inactive
same,outcome,[6],inactive
C=CCc1ccc(O)c(OC)c1,AC50,[6],25 µM (active)
Nc1nc(N)c2nc(CNc3ccc(C(=O)N[C@@H](CCC(=O)O)C(=O)O)cc3)cnc2n1,outcome,[8],inactive
same,outcome,[9],inactive
same,outcome,[16],inactive
same,outcome,[7],inactive
Cc1nc(C)nc(N2C[C@@H](C)N(c3ccnc([C@@H](C)O)n3)[C@@H](C)C2)n1,AC50,[5],3.21 µM (active)
c1cc(-c2ccncc2)ccn1,outcome,[8],inactive
same,outcome,[9],inactive
same,outcome,[3],inactive
same,outcome,[16],inactive
CC=Cc1ccc(O)c(OC)c1,AC50,[14],16.6 µM (active)
same,outcome,[6],inactive
same,AC50,[11],8.8 µM (active)
CCCCCCCCCCCC(=O)OC,outcome,[8],inactive
same,outcome,[6],inactive
Nc1ccc2c(c1)C(=O)c1ccccc1C2=O,outcome,[4],inactive
same,outcome,[13],inactive
same,outcome,[6],inactive
same,outcome,[7],inactive
